For 28 compounds, composite z-score results are on record in PubChem BioAssay.

Chain of Fibroblast growth factor 2 (Homo sapiens) (P09038 whole entry, looked up): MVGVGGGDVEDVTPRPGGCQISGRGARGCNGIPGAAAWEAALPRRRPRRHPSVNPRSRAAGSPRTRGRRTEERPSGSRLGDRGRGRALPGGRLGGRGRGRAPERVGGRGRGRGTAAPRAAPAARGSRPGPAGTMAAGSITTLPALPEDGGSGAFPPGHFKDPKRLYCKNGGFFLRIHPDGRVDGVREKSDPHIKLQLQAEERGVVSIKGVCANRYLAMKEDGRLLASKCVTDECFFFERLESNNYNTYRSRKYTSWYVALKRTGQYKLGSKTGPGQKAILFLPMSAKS

This test has as its target Fibroblast growth factor 2 (Homo sapiens) (UniProt P09038). The experiment in a line: basic fibroblast growth factor binding to printed compounds – biochemical, small-molecule microarray, 635/667 nm fluorescence, primary screen (AID 1133). Particulars: FGF2, fluorescence 635/667, higher = more signal.
The compound `CC(C)NC(=O)[C@@H]1c2ccccc2C(=O)N(Cc2cc(C(F)(F)F)cc(C(F)(F)F)c2)[C@H]1c1ccc(CO)cc1` showed a composite z-score of 0.507.
Regarding `O=C(CS)NCCCCCNC(=O)[C@@H]1C[C@@H]2C(=O)N3CCC[C@H]3C(=O)N2[C@@H]1c1ccc(O)cc1`, the composite z-score came out at 1.34.
Consider `CCCCC=C[C@@H](NC(=O)CCc1ccccc1)c1ccccc1`, for which the composite z-score came out at 0.362.
As for `COCCOC(=O)N1C(=O)[C@@]2(c3cc(C#Cc4ccc(OC)cc4)ccc31)[C@H](C(=O)N1CCc3cc(OC)c(OC)cc3C1)[C@H]1C(=O)O[C@H](c3ccccc3)[C@H](c3ccccc3)N1[C@@H]2c1ccc(OCCO)cc1`, the composite z-score stood at 1.3.
The same measure for `OCc1ccc(-c2cc[n+](Cc3cccc(OC(F)(F)F)c3)cc2)cc1`: 1.25; for `O=C(Nc1cc(Br)ccc1C(=O)NCc1cccc(O)c1)c1ccccc1`: 0.324; for `COC(=O)c1ccc(OC)c(/C=C\CC(CCc2ccccc2)OC(C)=O)c1` (stereo not drawn): -0.293.
With `O=C1C[C@@](C(=O)O)(c2ccc([N+](=O)[O-])cc2)[C@@H](c2ccc(CO)cc2)N1CC12CC3CC(CC(C3)C1)C2`, the composite z-score is -0.119.
Regarding `CO[C@H]1O[C@H](CO)[C@@H](OC(=O)Nc2cccc(F)c2)[C@H](OC(=O)Nc2ccc3c(c2)OCO3)[C@H]1OC(=O)Nc1ccc2c(c1)OCO2`, the composite z-score amounted to 0.819.
As for `COc1ccc([Si](C)(C)[C@H]2[C@H](CCO)O[C@@]3(C(=O)N(Cc4cccc(N5CCOC5=O)c4)c4ccccc43)[C@@H]2C)cc1`, the composite z-score came to 0.203.
Regarding `COC(=O)C(CC#Cc1ccc2c(c1)[C@]1(C(=O)N2)[C@H](c2ccccc2OCCO)N2[C@H](c3ccccc3)[C@H](c3ccccc3)OC(=O)[C@H]2[C@@H]1C(=O)Nc1nc2ccccc2s1)C(=O)OC`, the composite z-score turned out to be 0.622.
The same measure for `CCOC(=O)C[C@H]1[C@H](OC(=O)Cc2ccc3c(c2)OCO3)[C@@H](NC(=O)c2ccccc2)c2cc(OCCCO)ccc2N1C(=O)c1ccc2ccccc2n1`: 0.77.
With `Cc1ccc(S[C@]2(C(=O)NCc3ccccc3)CC(=O)N(C3Cc4ccccc4C3)[C@@H]2c2ccc(CO)cc2I)cc1`, the composite z-score was -0.244.
For the compound `CC(C)C(CO)N1C(=O)[C@@H]2[C@H]3C(=O)OCC=C[C@H]3OC23C=CCN(CCN2CCOCC2)C(=O)[C@@H]13` (stereo partly drawn), the composite z-score was -0.328.
Compound `C=CCOC(=O)[C@@H]1[C@H]2C(=O)O[C@H](c3ccccc3)[C@H](c3ccccc3)N2[C@H](c2ccc(OCCOC(=O)[C@H]3C[C@H]4C(=O)N[C@@H](Cc5ccccc5)C(=O)N4[C@H]3c3cccc(OCCO)c3)cc2)[C@@]12C(=O)Nc1ccc(I)cc12` yielded a composite z-score of 1.72.
Take `CCOC(=O)C[C@H]1[C@H](OC(=O)c2ccccc2-c2ccccc2)[C@@H](NC(=O)c2ccccc2)c2cc(OCCCO)ccc2N1C(=O)Cc1ccc(OC)cc1`: the composite z-score was -0.188.
The same measure for `NCCCCCCNC(=O)[C@H]1C[C@H]2C(=O)N3CCC[C@H]3C(=O)N2[C@H]1c1ccc(O)cc1`: 1.66.
For `COC(=O)[C@@]1(Cc2ccc(F)cc2)[C@H]2c3cc(C(=O)N4CCCC4)n(Cc4ccccc4)c3C[C@H]2CN1C(=O)c1ccccc1`, the composite z-score is -0.481.
In the case of `COC(=O)[C@@]1(Cc2ccccc2)[C@H]2c3cc(C(=O)N(C)C)n(Cc4ccccn4)c3C[C@H]2CN1C(=O)c1ccccc1`, the composite z-score was -0.389.
Consider `O=C1c2ccccc2[C@](Cc2ccccc2I)(C(=O)NCC(F)(F)F)[C@H](c2ccc(CO)cc2)N1Cc1ccccc1`, for which the composite z-score was -0.0189.
On to `O=C1NC(=O)C2C1C=CC(C(O)c1ccc3c(c1)OCO3)N2Nc1ccc(Cl)cc1Cl` (stereo not drawn), for which the composite z-score is -0.0317.
In the case of `COCCOC(=O)N1C(=O)[C@@]2(c3cc(C#CCCO)ccc31)[C@H](c1ccc(OCCO)cc1)N1[C@H](c3ccccc3)[C@H](c3ccccc3)OC(=O)[C@H]1[C@@H]2C(=O)N1CCc2cc(OC)c(OC)cc2C1` it was 1.11; in that of `CC(C)c1ccc(NN2C(C(O)c3cccs3)C=CC3C(=O)N(c4ccccc4)C(=O)C32)cc1` (stereo not drawn), -0.737.
Take `C#CCNS(=O)(=O)N(C)C`: the composite z-score came out at 0.203.
The same measure for `C=CC[C@]1(C(=O)N(C)C)N=C(c2ccc(OCCCO)cc2)O[C@H]1c1ccccc1`: -0.165.
In the case of `C[C@@H]1ON(c2ccccc2)[C@H](c2ccccc2)[C@H]1C(=O)N1C(=O)OC[C@H]1Cc1ccccc1`, the composite z-score was 0.375.
`COc1ccc([Si](C)(C)[C@H]2[C@H](CC(=O)N3CCC[C@H]3CO)O[C@@]3(C(=O)N(Cc4ccc(N5C(=O)c6cccc7cccc5c67)cc4)c4ccccc43)[C@@H]2C)cc1` yielded a composite z-score of 1.21.
Turning to `COCC1=C([C@H](O)CCc2ccccc2)[C@H](CO)[C@@H]2C(=O)N(C)C(=O)[C@@H]2C1`, the composite z-score was 0.584.
